Values joined by “and” are separate entries in the source; they are usually repeats but may differ in a detail not shown here. Equal values may be shown once. Inconclusive results are not listed. Active and inactive are the calls of the source. Unless noted, calls come from the whole dose curve; as a rule, active = well fitted curve in the direction sought with a large enough effect in the repeat runs; inconclusive = weak or mixed curves; inactive = no such curve, though single readings can be large; an effect the other way counts as inactive or inconclusive.
Tests used:
[1] = qHTS assay to identify small molecule antagonists of the progesterone receptor (PR) signaling pathway - cell viability counter screen (AID 1346798); note: nearly all actives have a fitted effect of over 50% in size; note: potency is the fitted concentration of half-maximal effect; for activity change, negative = cytotoxicity: series mostly up to about 92 µM
How it was run: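 ATP content as viability readout: CellTiter-Glo luminescence, 30 min room temperature, in PR-UAS-bla HEK293T cells after 16 hr compound/R5020 treatment at 37C and 5% CO2.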

[2] = qHTS assay to identify small molecule antagonists of the TGF-beta/Smad signaling pathway - cell viability counter screen (AID 1346824); note: nearly all actives have a fitted effect of over 50% in size
How it was run: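 Cytotoxicity counter-screen run in the same wells as the beta-lactamase Smad reporter read: CellTiter-Glo luminescence after 30 min at room temperature. HEK 293T SBE-bla cells had 5 hr compound exposure at 37 C with TGF-beta1 (0.25 ng/mL stock).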

[3] = qHTS assay to identify small molecule agonists of the TGF-beta/Smad signaling pathway - cell viability counter screen (AID 1346829); note: top concentration of the series differs between compounds; nearly all actives have a fitted effect of over 45% in size
How it was run: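 Here the cytotoxicity of library compounds is measured in SBE-bla HEK 293T cells treated for 5 hr, using CellTiter-Glo added to wells already read for the beta-lactamase reporter.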

[4] = qHTS assay to identify small molecule agonists of the TGF-beta/Smad signaling pathway (AID 1346859; active = well fitted activation curve with a large enough effect in the signal ratio in the repeat runs, not every such curve was filed as active; the % refers to the signal ratio; note: series mostly up to about 77 µM)
How it was run: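 Stable Smad binding element-beta-lactamase HEK 293T cells; 5 hr compound exposure at 37 C under 5% CO2; 2 hr room-temperature substrate step; fluorescence excited at 405 nm, collected at 460 nm and 530 nm.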

[5] = molecular target: Thyrotropin-releasing hormone receptor (Homo sapiens) (UniProt P34981); assay: qHTS assay to identify small molecule antagonists of the thyrotropin-releasing hormone receptor (TRHR) signaling pathway (AID 1346877; active = well fitted inhibition curve with a large enough effect in the repeat runs, not every such curve was filed as active; note: series mostly up to about 51 µM)
How it was run: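 TRHR-expressing HEK293 cells were seeded, cultured 18 h at 37 °C, then loaded with calcium dye for 2 h. Compounds were pre-incubated 5 min at room temperature before 1 nM TRH (final) was added, and kinetic fluorescence was recorded for 3 min.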

[6] = molecular target: Thyrotropin-releasing hormone receptor (Homo sapiens) (UniProt P34981); assay: qHTS assay to identify small molecule agonists of the thyrotropin-releasing hormone receptor (TRHR) signaling pathway (AID 1346891; calls by dose curve; note: series mostly up to about 58 µM)
How it was run: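 In 1536-format, 1500 TRHR-Hek293 cells per well grew 18 h, took up calcium dye for 2 h at 37 °C, received compound, and were read kinetically; 15-point titrations, triplicates.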

[7] = Caspase-3/7 induction in HepG2 cells by small molecules, qHTS assay (AID 1346978); note: nearly all actives have a fitted effect of over 15% in size
How it was run: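 Caspase-3/7 induction was measured by Caspase-Glo 3/7 luminescence (30 min, room temperature) after a 17 hr compound exposure of wild-type HepG2 cells seeded at 2,000 per well and pre-incubated 5 hr.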

[8] = Caspase-3/7 induction in CHO-K1 cells by small molecules, qHTS cell viability counter screen (AID 1346979); note: nearly all actives have a fitted effect of over 35% in size; note: potency is the fitted concentration of half-maximal effect
How it was run: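 To flag cytotoxic compounds, treated CHO-K1 wild-type cells were given CellTiter-Fluor at 16hr and read fluorescently after 1hr at 37C; the caspase-3/7 luminescence was measured in these same wells.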

[9] = qHTS assay to identify small molecule agonists of the progesterone receptor (PR) signaling pathway - cell viability counter screen (AID 1346799; calls by dose curve; note: nearly all actives have a fitted effect of over 45% in size; note: potency is the fitted concentration of half-maximal effect)
How it was run: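 Cytotoxicity in PR-bla HEK293T cells: 16 h compound, 37C; CellTiter-Glo added post-FRET read; luminescence after 30 min RT.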

[10] = Human pregnane X receptor (PXR) small molecule agonists, qHTS cell viability counter screen (AID 1346977); note: nearly all actives have a fitted effect of over 50% in size
How it was run: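 Readout is CellTiter-Fluor fluorescence from PXR-Luc HepG2 cells. Plated cells rested 5hr, then were treated with compounds for 24hr at 37C and 5% CO2, with reagent present during the last hour.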
% is set by controls: 0 for no effect and ±100 for the full control effect.

Thyrotropin-releasing hormone receptor (Homo sapiens), sequence (P34981 whole entry, looked up): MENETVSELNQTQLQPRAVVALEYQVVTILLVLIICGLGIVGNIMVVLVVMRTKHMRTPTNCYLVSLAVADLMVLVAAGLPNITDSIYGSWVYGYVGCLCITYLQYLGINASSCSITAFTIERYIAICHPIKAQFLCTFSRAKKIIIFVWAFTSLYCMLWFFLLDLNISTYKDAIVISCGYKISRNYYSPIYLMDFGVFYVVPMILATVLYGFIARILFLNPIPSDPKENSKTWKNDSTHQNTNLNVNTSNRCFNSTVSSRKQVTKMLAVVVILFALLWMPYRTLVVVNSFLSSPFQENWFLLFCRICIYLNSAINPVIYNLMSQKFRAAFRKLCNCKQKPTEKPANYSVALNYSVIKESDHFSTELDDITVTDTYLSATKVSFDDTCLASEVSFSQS

CCN(CC)CCNC(C(=O)OCCC(C)C)c1ccccc1 (stereo unspecified)
inactive: Potency [1] | Potency [2] | Potency [3] | outcome [4] | outcome [5] | Potency [6] | outcome [7] | Potency [8]

CC[C@H](C)[C@@H](C(=O)O)n1sc2ccccc2c1=O
inactive: Potency [9] | Potency [2] | outcome [4] | outcome [5] | Potency [6] | Potency [10] | outcome [7] | Potency [8]
active: Potency [1] 30.6 µM

CC(C)c1ccccc1C(C)C
inactive: Potency [1] | Potency [9] | Potency [2] | outcome [4] | Potency [10] | outcome [7] | Potency [8]

CC(=O)CC(=O)c1ccccc1
inactive: Potency [1] | Potency [2] | Potency [3] | outcome [4] | outcome [5] | Potency [10] | outcome [7] | Potency [8]

O=C(O)[C@@H]1[C@H]2C[C@H]3c4[nH]c5ccccc5c4CCN3C[C@@H]2CC[C@@H]1O
inactive: Potency [1] | Potency [2] | Potency [3] | outcome [4] | outcome [5] | Potency [6] | Potency [10] | outcome [7] | Potency [8]

CCCCCCCCCO
inactive: Potency [1] | Potency [2] | Potency [3] | outcome [4] | outcome [5] | Potency [6] | Potency [10] | outcome [7] | Potency [8]

N#CCc1cccc(C(F)(F)F)c1
inactive: Potency [1] | Potency [9] | Potency [2] | outcome [4] | outcome [5] | Potency [6] | Potency [10] | outcome [7] | Potency [8]

O=C(Nc1ccccc1)OCC(CN1CCCCC1)OC(=O)Nc1ccccc1 (stereo unspecified)
inactive: Potency [1] | Potency [9] | Potency [2] | outcome [4] | outcome [5] | Potency [6] | outcome [7]

CN(C)CCCNCCCN
inactive: Potency [1] | Potency [9] | Potency [2] | outcome [4] | outcome [5] | Potency [6] | Potency [10] | outcome [7] | Potency [8]

CCCC[C@H]1CN(CC2CCOCC2)C(=O)OC12CCN(C1(C)CCN(C(=O)c3c(C)ncnc3C)CC1)CC2
inactive: Potency [1] | Potency [9] | Potency [2] | outcome [4] | outcome [5] | Potency [6] | Potency [10] | outcome [7] | Potency [8]

CN1CCC(=C2c3ccccc3C=Cc3ccccc32)CC1
inactive: Potency [9] | Potency [2] | Potency [3] | outcome [4] | outcome [7]

Oc1ccc2c(c1)OCO2
inactive: Potency [9] | Potency [2] | Potency [3] | outcome [4] | Potency [10] | outcome [7] | Potency [8]

CCCCCCCCCCCCCCCBr
inactive: Potency [1] | Potency [2] | Potency [3] | outcome [4] | Potency [10] | outcome [7] | Potency [8]

O=C=NC1CCC(CC2CCC(N=C=O)CC2)CC1 (stereo unspecified)
active: Potency [9] 8.63 µM
inactive: Potency [2] | Potency [3] | outcome [4] | outcome [7] | Potency [8]

OCC1CC2CC1C1CCC(CO)C21 (stereo unspecified)
inactive: Potency [2] | outcome [4] | Potency [10] | outcome [7] | Potency [8]
active: Potency [1] 27.3 µM

C=C(C)C(=O)OC(C)C
inactive: Potency [9] | Potency [2] | outcome [4] | outcome [5] | Potency [6] | Potency [10] | outcome [7] | Potency [8]

C[C@@H](C1=C(CCN(C)C)Cc2ccccc21)c1ccccn1
inactive: Potency [9] | Potency [2] | Potency [3] | outcome [4] | outcome [7] | Potency [8]

CCCCOC(=O)/C=C\C(=O)OCCCC
inactive: Potency [1] | Potency [2] | Potency [3] | outcome [4] | Potency [6] | outcome [7] | Potency [8]

CCCCCCCC/C=C\CCCCCCCC(N)=O
inactive: Potency [9] | Potency [2] | Potency [3] | outcome [4] | outcome [5] | Potency [6] | outcome [7] | Potency [8]

CC(=O)OC/C=C/c1ccccc1
inactive: Potency [9] | Potency [2] | Potency [3] | outcome [4] | Potency [6] | Potency [10] | outcome [7] | Potency [8]

O=C(O)COC(=O)Cc1ccccc1Nc1c(Cl)cccc1Cl
inactive: Potency [9] | Potency [2] | Potency [3] | outcome [4] | Potency [10] | outcome [7]

CCN1CCC[C@H]1CNC(=O)c1c(OC)ccc(Br)c1OC
inactive: Potency [1] | Potency [2] | Potency [3] | outcome [4] | Potency [10] | outcome [7] | Potency [8]

CN1CCC(=C2c3ccccc3CCc3sccc32)CC1
active: Potency [9] 15 µM
inactive: Potency [2] | Potency [3] | outcome [4] | outcome [7] | Potency [8]

Cn1sccc1=O
active: Potency [8] 30.6 µM and 43.3 µM
inactive: Potency [1] | Potency [2] | Potency [3] | outcome [4] | Potency [10] | outcome [7]

NC[C@H]1O[C@H](O[C@H]2[C@H](O)[C@@H](O[C@H]3O[C@H](CO)[C@@H](O)[C@H](N)[C@H]3O)[C@H](N)C[C@@H]2N)[C@H](O)[C@@H](O)[C@@H]1O
inactive: activity change, negative = cytotoxicity [1] 1.76% [at 8.39 µM] | viability change, negative = cytotoxic [2] 0.819% [at 6.97 µM] | activity change, negative = cytotoxicity [3] 4.11% [at 6.97 µM] | activation [4] -1.71% [at 6.97 µM] | activity change, negative = cytotoxicity [10] -6.07% [at 8.39 µM] | caspase activation [7] 0.334% [at 8.39 µM]

Nc1ccc(C(=O)Nc2ccccc2N)cc1
inactive: Potency [2] | outcome [4]
active: Potency [1] 13.3 µM

CN(c1nccc(=O)[nH]1)C1CCN(c2nc3ccccc3n2Cc2ccc(F)cc2)CC1
inactive: Potency [9] | Potency [2] | Potency [3] | outcome [4] | Potency [6] | Potency [10] | outcome [7]

O=[N+]([O-])c1cc[n+]([O-])cc1
active: Potency [8] 38.6 µM
inactive: Potency [1] | Potency [3] | outcome [4] | outcome [5] | Potency [6] | outcome [7]
